Assay results reported in PubChem BioAssay (Tox21).
Results filed as inconclusive are left out. Calls of active or inactive are those of the source. Unless noted, calls follow the shape of the dose curve; as a rule, active = well fitted curve in the direction sought with a large enough effect in the repeat runs; inconclusive = weak or mixed curves; inactive = no such curve, though single readings can be large; an effect the other way counts as inactive or inconclusive.

Experiments:
[1] = qHTS assay to identify aromatase inhibitors - cell viability counter screen (AID 743084);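 also: cells stimulated with testosterone during compound exposure; nearly all actives have a fitted effect of over 55% in size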
[2] = qHTS assay to identify small molecule that activate the aryl hydrocarbon receptor (AhR) signaling pathway - cell viability counter screen (AID 743086);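 also: HepG2 liver cells carrying the AhR DRE luciferase reporter; series mostly up to about 70 µM; nearly all actives have a fitted effect of over 45% in size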
Outline: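 HepG2-AhR-luc (HG2L7.5c1) cells, 4000/well, were preincubated 5 h at 37C, exposed to compound in qHTS format for 24 hr at 37C, then given CellTiter-Fluor for 30 min; viability was read as fluorescence in the reporter wells.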

[3] = target: Peroxisome proliferator-activated receptor gamma (Homo sapiens) (UniProt P37231); test: qHTS assay to identify small molecule agonists of the peroxisome proliferator-activated receptor gamma (PPARg) signaling pathway (AID 743094; active = well fitted activation curve with a large enough effect in the signal ratio in the repeat runs, not every such curve was filed as active; the % refers to the signal ratio)
Outline: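 Beta-lactamase FRET fluorescence was the read-out after a 1 h room-temperature substrate step, following 17 h compound treatment at 37C of HEK293H cells expressing a UAS-driven bla reporter responsive to PPARg.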

[4] = qHTS assay to identify small molecule antagonists of the peroxisome proliferator-activated receptor gamma (PPARg) signaling pathway - cell viability counter screen (AID 743194); also: nearly all actives have a fitted effect of over 55% in size
Outline: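 PPARg-UAS-bla HEK293H cells were plated, rested 5 h at 37 C, then treated with compounds plus rosiglitazone (50 nM final) for 17 h at 37 C; viability was then read by CellTiter-Glo luminescence after 30 min at room temperature.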

[5] = qHTS assay for small molecule agonists of the antioxidant response element (ARE) signaling pathway (AID 743202; active = well fitted activation curve with a large enough effect in the signal ratio in the repeat runs, not every such curve was filed as active; the % refers to the signal ratio)
Outline: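 Compounds delivered in DMSO to ARE-bla HepG2 cells (2,000 cells/well, pre-incubated 5 h) and left 16 h at 37 C. LiveBLAzer B/G FRET substrate then added for 2 h at RT before fluorescence reading.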

[6] = qHTS assay for small molecule agonists of the antioxidant response element (ARE) signaling pathway - cell viability counter screen (AID 743203; calls by dose curve; also: nearly all actives have a fitted effect of over 55% in size)
Outline: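 HepG2 cells carrying ARE-driven beta-lactamase; 2,000 cells/well; 5 hrs plating; compound pinned from DMSO; 16 hrs 37C/5% CO2; CellTiter-Glo added; 30 min RT; luminescence.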

[7] = qHTS assay for small molecule activators of the heat shock response signaling pathway (AID 743210; active = well fitted activation curve with a large enough effect in the signal ratio in the repeat runs, with a control signal flat, not every such curve was filed as active; the % refers to the signal ratio;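 also: HeLa cells with beta-lactamase reporter driven by heat shock elements; series mostly up to about 63 µM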)
Outline: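 Reporter gene assay: HeLa cells stably bearing an HSE-bla construct, compound treatment 5 h at 37 C, LiveBLAzer substrate 2.5 h at RT, fluorescence intensity.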

[8] = qHTS assay to identify small molecule agonists of the peroxisome proliferator-activated receptor delta (PPARd) signaling pathway - cell viability counter screen (AID 743211); also: nearly all actives have a fitted effect of over 55% in size
Outline: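 qHTS cell viability: PPARd-bla HEK293H; 17 h cpd, 37C; CellTiter-Glo, luminescence at 30 min RT.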

[9] = target: Peroxisome proliferator-activated receptor delta (Homo sapiens) (UniProt Q03181); test: qHTS assay to identify small molecule agonists of the peroxisome proliferator-activated receptor delta (PPARd) signaling pathway (AID 743212; calls by dose curve)
Outline: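 A PPARd-bla HEK293H line with beta-lactamase under an Upstream Activator Sequence is treated with compounds at 37 C. Substrate loading for 2 h at room temperature precedes the fluorescence measurement.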

[10] = qHTS assay to identify small molecule antagonists of the peroxisome proliferator-activated receptor delta (PPARd) signaling pathway - cell viability counter screen (AID 743213); also: nearly all actives have a fitted effect of over 50% in size
Outline: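 Same-well viability: cells pre-incubated 5 h, dosed with compound plus 300 nM L165041, kept 17 h at 37 C, FRET substrate 2 h RT, then CellTiter-Glo 30 min RT and luminescence.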

[11] = target: Bile acid receptor (Homo sapiens) (UniProt Q96RI1); test: qHTS assay to identify small molecule antagonists of the farnesoid-X-receptor (FXR) signaling pathway (AID 743217; active = well fitted inhibition curve with a large enough effect in the signal ratio in the repeat runs, not every such curve was filed as active; the % refers to the signal ratio)
Outline: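 HEK 293T FXR-UAS-bla, 5000 cells/well; compound + CDCA 50 uM final; 16 h, 37 °C; B/G FRET substrate 2 h RT; fluorescence.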

[12] = qHTS assay to identify small molecule agonists of the farnesoid-X-receptor (FXR) signaling pathway - cell viability counter screen (AID 743218); also: nearly all actives have a fitted effect of over 45% in size
Outline: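 HEK 293T FXR-bla cells; 5 h pre-incubation, 16 h compound exposure at 37 C; LiveBLAzer substrate 2 h RT, then CellTiter-Glo 30 min RT, luminescence.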

[13] = target: Bile acid receptor (Homo sapiens) (UniProt Q96RI1); test: qHTS assay to identify small molecule agonists of the farnesoid-X-receptor (FXR) signaling pathway (AID 743220; active = well fitted activation curve with a large enough effect in the signal ratio in the repeat runs, not every such curve was filed as active; the % refers to the signal ratio)
Outline: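 Beta-lactamase reporter under UAS control in GeneBLAzer FXR HEK 293T cells (5000/well) measured with LiveBLAzer FRET substrate after 2 h at room temperature. Compound exposure lasted 16 h at 37C.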

[14] = qHTS assay to identify small molecule antagonists of the farnesoid-X-receptor (FXR) signaling pathway - cell viability counter screen (AID 743221; active = well fitted cell-killing curve with a large enough effect in the repeat runs, not every such curve was filed as active; also: nearly all actives have a fitted effect of over 50% in size)
Outline: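 After a 5 h settling period, FXR-bla HEK 293T cells receive compound and chenodeoxycholic acid (50 uM final) and incubate 16 h at 37 C; CellTiter-Glo luminescence, read after 30 min at room temperature, reports cell viability.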

[15] = target: Vitamin D3 receptor (Homo sapiens) (UniProt P11473); test: qHTS assay to identify small molecule agonists of the vitamin D receptor (VDR) signaling pathway (AID 743222; calls by dose curve)
Outline: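 VDR-bla cells, 2,000/well; 4 h preincubation 37C; cpd (DMSO) 16 h; LiveBLAzer B/G substrate 2 h RT; fluorescence intensity read.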

[16] = target: Vitamin D3 receptor (Homo sapiens) (UniProt P11473); test: qHTS assay to identify small molecule antagonists of the vitamin D receptor (VDR) signaling pathway (AID 743223; active = well fitted inhibition curve with a large enough effect in the signal ratio in the repeat runs, not every such curve was filed as active; the % refers to the signal ratio)
Outline: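 Reporter line VDR-bla; stimulus 1alpha,25-(OH)2 vitamin D3, 3 nM final; compound co-addition, 16 h 37C/5% CO2; LiveBLAzer B/G substrate 2 h RT; fluorescence intensity.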

[17] = target: Peroxisome proliferator-activated receptor gamma (Homo sapiens) (UniProt P37231); test: qHTS assay to identify small molecule antagonists of the peroxisome proliferator-activated receptor gamma (PPARg) signaling pathway (AID 743191; calls by dose curve; also: series mostly up to about 63 µM; nearly all actives have a fitted effect of over 30% in size)
Outline: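 GeneBLAzer PPARg UAS-bla HEK293H cells carrying a UAS-driven beta-lactamase reporter were plated at 3000 cells/well, preincubated 5 h at 37C, then given compound for 17 h at 37C; LiveBLAzer B/G FRET substrate was read after 1 h at room temperature.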

[18] = qHTS assay for small molecule activators of the heat shock response signaling pathway - cell viability counter screen (AID 743209); also: nearly all actives have a fitted effect of over 50% in size
Outline: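 Luminescence from CellTiter-Glo, added after the beta-lactamase FRET read, gave the viability signal. Cells were HSE-bla HeLa treated with DMSO-dissolved compounds for 5 h at 37 C following overnight plating.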

[19] = target: Peroxisome proliferator-activated receptor delta (Homo sapiens) (UniProt Q03181); test: qHTS assay to identify small molecule antagonists of the peroxisome proliferator-activated receptor delta (PPARd) signaling pathway (AID 743215; active = well fitted inhibition curve with a large enough effect in the signal ratio in the repeat runs, not every such curve was filed as active; the % refers to the signal ratio;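 also: cells stimulated with agonist L165041 at 300 nM final during compound exposure; series mostly up to about 62 µM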)
Outline: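 Read-out is beta-lactamase FRET fluorescence, measured 2 h after substrate addition at room temperature. Beforehand, UAS-bla HEK293H cells carrying the PPARd reporter were exposed to compounds with L165041 at 300 nM final for 17 h at 37 C.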

Measured: Potency

Peroxisome proliferator-activated receptor delta (Homo sapiens), sequence (Q03181 whole entry, looked up): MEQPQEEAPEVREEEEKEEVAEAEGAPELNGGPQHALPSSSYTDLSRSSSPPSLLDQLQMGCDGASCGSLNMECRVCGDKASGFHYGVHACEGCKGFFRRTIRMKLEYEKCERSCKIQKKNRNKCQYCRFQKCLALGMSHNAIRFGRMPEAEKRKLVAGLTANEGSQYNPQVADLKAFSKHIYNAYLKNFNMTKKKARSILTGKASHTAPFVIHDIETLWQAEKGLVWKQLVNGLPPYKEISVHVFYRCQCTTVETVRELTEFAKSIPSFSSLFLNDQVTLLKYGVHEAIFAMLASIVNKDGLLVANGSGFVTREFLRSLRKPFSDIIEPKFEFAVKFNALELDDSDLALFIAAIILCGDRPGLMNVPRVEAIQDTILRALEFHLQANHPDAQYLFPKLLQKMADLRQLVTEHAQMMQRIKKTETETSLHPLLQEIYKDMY
Bile acid receptor (Homo sapiens), sequence (Q96RI1 whole entry, looked up): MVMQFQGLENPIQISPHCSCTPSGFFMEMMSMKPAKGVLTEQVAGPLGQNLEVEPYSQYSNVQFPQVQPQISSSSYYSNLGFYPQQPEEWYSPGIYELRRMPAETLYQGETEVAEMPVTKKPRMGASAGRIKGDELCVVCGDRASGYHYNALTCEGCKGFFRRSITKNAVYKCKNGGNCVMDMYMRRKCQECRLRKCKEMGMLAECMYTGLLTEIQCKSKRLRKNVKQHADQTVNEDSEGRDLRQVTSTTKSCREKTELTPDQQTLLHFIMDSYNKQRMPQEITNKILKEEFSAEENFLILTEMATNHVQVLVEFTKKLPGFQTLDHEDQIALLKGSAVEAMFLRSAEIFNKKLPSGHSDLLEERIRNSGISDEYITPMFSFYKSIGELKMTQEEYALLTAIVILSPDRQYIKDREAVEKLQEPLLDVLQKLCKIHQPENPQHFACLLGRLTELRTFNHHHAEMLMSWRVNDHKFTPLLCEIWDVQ
Vitamin D3 receptor (Homo sapiens), sequence (P11473 whole entry, looked up): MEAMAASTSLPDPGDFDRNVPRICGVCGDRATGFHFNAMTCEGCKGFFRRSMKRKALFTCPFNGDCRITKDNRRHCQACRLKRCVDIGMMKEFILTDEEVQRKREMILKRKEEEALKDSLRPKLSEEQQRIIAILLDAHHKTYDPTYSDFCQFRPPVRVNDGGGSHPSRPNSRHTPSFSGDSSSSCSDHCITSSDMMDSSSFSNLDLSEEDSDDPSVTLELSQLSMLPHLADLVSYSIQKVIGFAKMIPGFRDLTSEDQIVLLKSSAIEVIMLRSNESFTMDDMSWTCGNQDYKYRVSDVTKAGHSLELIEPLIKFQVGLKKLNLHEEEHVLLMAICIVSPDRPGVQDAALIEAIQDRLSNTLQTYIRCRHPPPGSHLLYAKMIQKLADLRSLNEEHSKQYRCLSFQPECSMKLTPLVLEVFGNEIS
Peroxisome proliferator-activated receptor gamma (Homo sapiens), sequence (P37231 whole entry, looked up): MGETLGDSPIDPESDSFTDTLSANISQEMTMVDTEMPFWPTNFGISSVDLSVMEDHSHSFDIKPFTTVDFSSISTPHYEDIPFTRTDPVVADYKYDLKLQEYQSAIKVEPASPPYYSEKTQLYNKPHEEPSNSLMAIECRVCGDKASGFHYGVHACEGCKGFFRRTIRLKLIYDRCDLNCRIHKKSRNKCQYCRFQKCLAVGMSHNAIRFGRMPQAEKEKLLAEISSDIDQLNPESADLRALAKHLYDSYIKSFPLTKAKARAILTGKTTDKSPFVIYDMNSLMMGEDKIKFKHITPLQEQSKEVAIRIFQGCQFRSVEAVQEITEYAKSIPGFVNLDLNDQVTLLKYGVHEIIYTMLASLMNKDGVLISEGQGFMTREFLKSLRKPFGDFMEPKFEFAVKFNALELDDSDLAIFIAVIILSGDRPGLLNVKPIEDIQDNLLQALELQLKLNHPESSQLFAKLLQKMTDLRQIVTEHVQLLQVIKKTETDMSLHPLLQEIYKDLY

CCN1CCOCC1
inactive: [1] | [2] | [3] | [4] | [5] | [6] | [7] | [8] | [9] | [10] | [11] | [12] | [13] | [14] | [15] | [16]

c1ccc2sc(SN3CCOCC3)nc2c1
inactive: [1] | [2] | [17] | [4] | [5] | [6] | [18] | [7] | [8] | [10] | [19] | [12] | [14] | [15] | [16]

Nc1c2c(nc3c1CCC3)CCCC2
inactive: [1] | [3] | [17] | [4] | [5] | [6] | [18] | [8] | [10] | [11] | [12] | [14] | [15] | [16]

CC(C)(CCC(=O)O)C(=O)O
inactive: [1] | [2] | [3] | [4] | [6] | [7] | [8] | [10] | [12] | [14] | [15] | [16]

O=C(O)CNC(=O)c1ccc(CO)o1
inactive: [1] | [3] | [4] | [5] | [6] | [7] | [8] | [9] | [19] | [12] | [14]

Nc1ccn([C@@H]2O[C@H](CO)[C@@H](O)C2(F)F)c(=O)n1
inactive: [1] | [2] | [4] | [6] | [18] | [8] | [9] | [10] | [14] | [15] | [16]

CCCCCCC1CCC(=O)O1 (stereo not given)
inactive: [1] | [3] | [4] | [5] | [6] | [18] | [7] | [8] | [9] | [10] | [19] | [14] | [15]

CCOc1ccc2nc(S(N)(=O)=O)sc2c1
inactive: [1] | [3] | [4] | [6] | [18] | [7] | [8] | [10] | [19] | [12] | [14] | [15] | [16]

CN1C(C)(C)CC(O)CC1(C)C
inactive: [1] | [2] | [3] | [4] | [5] | [6] | [18] | [7] | [8] | [9] | [10] | [19] | [11] | [12] | [13] | [14] | [15] | [16]

CC(=O)N[C@H]1[C@H]([C@H](O)[C@H](O)CO)OC(C(=O)O)=C[C@@H]1N=C(N)N
inactive: [1] | [2] | [3] | [4] | [5] | [6] | [18] | [7] | [8] | [9] | [10] | [19] | [12] | [14] | [15]

CC(COc1ccccc1)NN (stereo not given)
inactive: [1] | [2] | [3] | [4] | [5] | [6] | [7] | [8] | [9] | [19] | [12] | [14] | [15]

CCCOC(=O)CC
inactive: [1] | [3] | [17] | [4] | [5] | [7] | [8] | [9] | [10] | [19] | [14] | [15]

CCCCCCCCN1CCCC1=O
inactive: [1] | [3] | [17] | [4] | [6] | [18] | [8] | [10] | [11] | [12] | [14] | [15]

COc1cc(C)nc(-n2nc(C)cc2OC)n1
inactive: [1] | [2] | [3] | [4] | [5] | [6] | [18] | [8] | [9] | [10] | [19] | [11] | [12] | [14]

CC[C@H]1OC(=O)[C@H](C)[C@@H](O[C@H]2C[C@@](C)(OC)[C@@H](O)[C@H](C)O2)[C@H](C)[C@@H](O[C@@H]2O[C@H](C)C[C@H](N(C)C)[C@H]2O)[C@](C)(OC)C[C@@H](C)C(=O)[C@H](C)[C@@H](O)[C@]1(C)O
inactive: [1] | [3] | [17] | [4] | [5] | [6] | [18] | [7] | [8] | [9] | [10] | [19] | [14]

CCOc1ccccc1OCC
inactive: [1] | [3] | [17] | [4] | [5] | [6] | [18] | [7] | [8] | [9] | [10] | [19] | [12] | [14] | [15]

CCCc1nn(C)c2c(=O)[nH]c(-c3cc(S(=O)(=O)N4CCN(C)CC4)ccc3OCC)nc12
inactive: [1] | [3] | [17] | [5] | [6] | [18] | [7] | [9] | [10] | [19] | [12] | [14] | [16]

O=C(O)c1cn(C2CC2)c2cc(N3CCNCC3)c(F)cc2c1=O
inactive: [1] | [2] | [3] | [17] | [4] | [18] | [7] | [8] | [9] | [10] | [19] | [11] | [12] | [13] | [14]
